Pf growth 96h: P. falciparum growth inhibition at 96 hours; P. falciparum luciferase reporter growth, 96 h; Potency, µM (highest dose often 28.7 µM), for the others: at the top dose activity change, negative = inhibition, usual class: inhibitors; 320,000 compounds, 6.9% hits; AID 504834; note: potency is the fitted concentration of half-maximal effect
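Delayed-death screen, second-generation endpoint: infected erythrocytes, 2% hematocrit, 0.05% parasitemia final; 96 hours at 37 C, 5% CO2; luciferase detection reagent; luminescence decrease equals reduced growth.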
HCMV inh: human cytomegalovirus inhibition | activity change, negative = inhibition, % at 57.5 µM | AID 1259415 | 410,000 compounds, 4.5% hits | HFF cells, HCMV-luciferase reporter, 72 h; active compounds read low; in the data active = activity change below about -60%; inconclusive = no clear call, values can overlap the other calls; inactive = above about -39%
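Human foreskin fibroblasts infected with luciferase-reporter HCMV at MOI 1 PFU/cell, compounds at two doses. Luciferase measured 72 h post infection; normalized to buffer-only basal and Salinomycin (10uM) controls.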
FBPA Giardia inh: Giardia lamblia aldolase inhibition | AID 2451 | purified Giardia FBPA | 290,000 compounds, 0.71% hits | Potency, µM (titrated, usually from 59.6 µM), inactives show top-dose activity, negative = inhibition, actives largely listed as inhibitors; note: potency is the fitted concentration of half-maximal effect; nearly all actives have a fitted effect of over 55% in size
Target sequence (A8B2U2 whole entry, looked up): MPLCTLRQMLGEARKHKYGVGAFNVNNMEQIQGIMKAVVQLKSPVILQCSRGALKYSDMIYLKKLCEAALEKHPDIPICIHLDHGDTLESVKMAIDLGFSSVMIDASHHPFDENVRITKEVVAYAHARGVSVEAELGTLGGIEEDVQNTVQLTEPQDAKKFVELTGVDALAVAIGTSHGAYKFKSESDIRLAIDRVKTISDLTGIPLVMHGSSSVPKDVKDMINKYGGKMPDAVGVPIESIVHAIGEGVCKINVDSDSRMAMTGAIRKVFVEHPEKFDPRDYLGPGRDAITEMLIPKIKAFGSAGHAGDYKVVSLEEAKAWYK
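40 nM FBPA preincubated 10 min at RT with compound (up to 57.5 uM final), then substrate plus GAPDH/TPI/NAD/arsenate coupling and diaphorase/resazurin added. Fluorescence read after 20 min at RT, 525/598 nm.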
Sm TGR block: S. mansoni TGR enzyme inhibition; purified TGR, DTNB reduction, TNB absorbance 405 nm; Potency, µM (doses to about 114 µM), for inactives: top-dose activity change, negative = inhibition, most hits filed as inhibitors; 360,000 compounds, 3% hits; AID 485364; note: potency is the fitted concentration of half-maximal effect; nearly all actives have a fitted effect of over 60% in size
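Kinetic colorimetric format: TGR-catalysed, NADPH-driven DTNB reduction monitored via TNB absorbance. Enzyme dispensed at 20 nM; compound exposure 15 min at room temperature before reaction start.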
Pf growth 48h: inhibits P. falciparum growth in the first generation, 48 h. P. falciparum luciferase growth in erythrocytes, 48 h. Potency, µM (highest dose often 28.7 µM), without a hit: top-dose activity change, negative = inhibition, actives largely listed as inhibitors. 310,000 compounds, 5.9% hits; note: potency is the fitted concentration of half-maximal effect
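Luciferase-expressing P. falciparum in infected erythrocytes (2% hematocrit, 0.1% parasitemia final) in RPMI 1640/0.5% Albumax were exposed to compound for 48 hours at 37 C, 5% CO2; growth read as luminescence.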
The depositor's hits bear a star; ? = inconclusive; · = not tested or not shown. The list is not random: actives were taken first. Their share in the collection is about 14%. Unless noted, calls come from the whole dose curve; as a rule, active = well fitted curve in the direction sought with a large enough effect; inconclusive = small, poorly fitted or top-dose-only effect, or another doubt; inactive = no such curve, though single readings can be large; an effect the other way counts as inactive or inconclusive. % is set by controls: 0 for no effect and ±100 for the full control effect.

SMILES	Pf growth 96h	HCMV inh	FBPA Giardia inh	Sm TGR block	Pf growth 48h
O=C(NNS(=O)(=O)c1ccccc1)c1ccc([N+](=O)[O-])cc1	15µM*	31	-24%	0%	18%
O=C(N=Nc1ccc(NOC(=O)c2ccccc2Br)cc1)c1ccccc1O	169%	127	?	?	185%
COc1cc2c(c(OC)c1OC)-c1ccc(OC)c(=O)cc1C(NC(C)=O)CC2 (centres undefined)	0%	-87*	-11%	-7%	34%
O=c1[nH]c(C2CCN(S(=O)(=O)c3ccccc3C(F)(F)F)CC2)nc2c1nnn2Cc1cccc(F)c1	?	11	-11%	-17%	2.6µM*
CC1CN(c2sc(S(C)(=O)=O)nc2S(=O)(=O)c2ccc(Cl)cc2)CC(C)O1 (centres undefined)	?	-29	·	14µM*	-12%
COc1ccc(CN2CC(=O)N(c3ccc(C)cc3C)C2=S)cc1OC	?	18	-14%	-6%	?
O=C(c1cccc(S(=O)(=O)N2CCCCC2)c1)N1CCN(S(=O)(=O)c2ccc(F)cc2)CC1	9.3µM*	-11	5%	3%	·
Cc1ccc(-c2nnc(SCC(=O)N/N=C/c3ccccc3C(=O)O)n2-c2ccccc2)cc1	62%	15	19%	7%	2%
COc1ccc(NC(=O)c2ccc(CNS(=O)(=O)c3ccc4c(c3)C(C)(C)C(=O)N4C)cc2)cc1	·	59	·	8%	·
Cc1ccc(CCNC(=O)c2ccc3c(c2)N(Cc2ccc(F)cc2)CCS3)cc1	·	1	·	-5%	·
O=C(CCNS(=O)(=O)c1cccc2nsnc12)NCCC1=CCCCC1	2%	15	-6%	-30%	-10%
Cc1ccc(Nc2nnc(SCC(=O)NCc3ccco3)s2)cc1	?	-8	-27%	-27%	5.9µM*
Cc1nn(-c2ccccc2)c(C)c1-c1nnc(-c2c(C)nn(-c3ccccc3)c2C)o1	?	2	0%	6%	12µM*
CCOC(=O)c1cnc2ccc(Br)cc2c1NCCCN1CCOCC1	10%	-25	6%	45µM*	?
COc1ccc(N(CC(=O)N/N=C/c2ccco2)S(=O)(=O)c2ccccc2)cc1Cl	?	13	-5%	-17%	-28%
CCOC(=O)N1CCN(C(=O)/C(=C\c2ccc(SC)cc2)NC(=O)c2ccccc2)CC1	-14%	-32	3%	-9%	?
CN1CCN(c2ncnc3c2ncn3[C@H]2CN(C)C[C@@H](CO)O2)CC1	·	-3	·	·	·
CCn1c(SCC(=O)N(C(C)C)C(C)C)nnc1-c1cc2ccccc2cc1O	84%	-36	-8%	-4%	1.9µM*
O=C(O)c1cccc(-n2c(O)c(C=C3N=c4ccccc4=N3)sc2=S)c1	?	-31	-26%	-4%	12µM*
COC(=O)c1ccc(NC(=O)CC2C(=O)N(c3cccc(OC)c3)C(=O)N2Cc2ccco2)cc1 (centres undefined)	·	-13	·	?	·
Oc1ccc(NCc2ccccc2OCc2ccc(Cl)cc2)cc1	·	-72*	·	45µM*	·
O=C(CCn1c(=O)c2ccccc2n(CC(=O)Nc2ccc(F)cc2)c1=O)NCCc1ccccc1	·	7	·	8%	·
CC(=O)c1c(NCc2ccccc2)nc(=O)n(-c2ccccc2)c1C	-21%	-29	-21%	?	27%
COc1ccccc1NC(=S)N=Nc1c(O)[nH]c2ccc(Br)cc12	1µM*	-67*	-4%	-11%	0.93µM*
CC1(C)CC(NS(=O)(=O)c2ccc(C(C)(C)C)cc2)CC(C)(C)N1	296%	-8	6%	1%	3%
SMILES	Pf growth 96h	HCMV inh	FBPA Giardia inh	Sm TGR block	Pf growth 48h
COc1ccc(OC)c(-c2nnc3n2N=C(c2ccc(OC)c(OC)c2)CS3)c1	3.3µM*	-67*	3%	-4%	5.9µM*
O=[N+]([O-])c1cccc(NC(=S)N2CCN(c3ccccn3)CC2)c1	?	-65*	·	-6%	-3%
Nc1nnc(-c2cc3c(ccc4ccccc43)oc2=O)s1	27%	·	-3%	4%	12%
CCc1nc(SCC(=O)c2ccccc2)c2ccccc2n1	?	-35	-20%	45µM*	?
Cc1cc(N2CCN(C3CCCCC3)CC2)nc2cccc(O)c12	?	?	-28%	?	2.9µM*
Cc1ccccc1Nc1c(-c2ccc(N3CCOCC3)cc2)nc2ccc(Cl)cn12	·	71	·	0%	·
O=C1NC(=Nc2cccc(O)c2)S/C1=C\c1cccc([N+](=O)[O-])c1	?	-69*	13%	10%	-9%
COCc1c(C(=O)OCC(=O)N2c3ccccc3CC2C)oc2ccccc12 (centres undefined)	34%	13	0%	-22%	10%
C=CCc1cc(/C=C2/NC(=O)NC2=O)cc(OCC)c1O	1µM*	-2	-21%	50µM*	-4%
O=C(NCC(c1ccccc1Cl)N1CCCC1)C1CCN(C(=O)Nc2ccccc2)CC1 (centres undefined)	?	-27	·	-23%	?
CCn1cc(C(=O)NCc2ccccc2OC)c(=O)c2cc(S(=O)(=O)N(C)C)ccc21	10µM*	?	7%	-3%	?
CCCc1cc(C(=O)NNC(=S)NC(C)c2ccccc2)cs1 (centres undefined)	?	16	0%	-12%	·
Cc1nc2ccccc2c(=O)n1NC(=O)/C=C/c1ccccc1	-9%	?	-5%	-12%	42%
O=C(CS(=O)(=O)c1ccc(F)cc1)Nc1nnc(-c2ccccc2Cl)o1	0%	-6	·	-1%	2%
Cc1cccc(N(CC(=O)N(C)Cc2ccccc2)S(=O)(=O)c2ccccc2)c1C	·	-63*	·	9%	·
Cc1ccccc1Cn1c(CN2CCc3ccccc3C2)nc2c1c(=O)n(C)c(=O)n2C	?	0	-30%	-10%	13µM*
COc1cc(S(=O)(=O)NCCOC23CC4CC(CC(C4)C2)C3)c(OC)cc1Cl	105%	-63*	-2%	-9%	?
O=C(c1ccoc1)N1CCN(c2cc(-c3cccnc3)nc3cc(-c4cccc(Cl)c4)nn23)CC1	·	-23	·	·	·
CCOC(=O)c1ccc(NC(=O)CCc2nnc3ccc(N4CCCC4)nn23)cc1	3%	-9	·	0%	-19%
COc1ccccc1NS(=O)(=O)c1cc(NC(=O)CCNC(C)=O)ccc1N1CCCCC1	10µM*	?	·	-5%	?
Cc1nc(SCC(=O)N(CC(C)C)C2CCS(=O)(=O)C2)c(C#N)c(C)c1C (centres undefined)	-18%	-10	·	-1%	?
COc1ccccc1NC(=S)N(Cc1cccs1)C1CCCC1	?	?	2%	4%	-17%

Screening results as filed in PubChem.
